Reference: PubChem BioAssay (NCI)
Compounds without any hit were thinned out: in the full panel of roughly 83,000, 20% have a hit.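 A percent growth of 40 corresponds to 60% growth inhibition; 0 means no net growth; -100 means all cells died. Active threshold: below 10.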 Values without a mark were called inactive. Active and inactive are the calls of the source.

How the values were obtained:
Assay in all cases: NCI-60 one-dose screen, 48 h (100 = growth as untreated, 0 = no growth, -100 = all killed)
Conditions in all cases: 10 µM unless noted
SR leukemia = test system: SR leukemia
RPMI-8226 leukemia = test system: RPMI-8226 leukemia
OVCAR-8 ovarian = test system: OVCAR-8 ovarian
OVCAR-5 ovarian = test system: OVCAR-5 ovarian
SK-OV-3 ovarian = test system: SK-OV-3 ovarian
IGROV1 ovarian = test system: IGROV1 ovarian
OVCAR-3 ovarian = test system: OVCAR-3 ovarian
HS 578T breast = test system: HS 578T breast
NCI/ADR-RES ovarian = test system: NCI/ADR-RES ovarian
OVCAR-4 ovarian = test system: OVCAR-4 ovarian

SMILES	growth (SR leukemia)	growth (RPMI-8226 leukemia)	growth (OVCAR-8 ovarian)	growth (OVCAR-5 ovarian)	growth (SK-OV-3 ovarian)	growth (IGROV1 ovarian)	growth (OVCAR-3 ovarian)	growth (HS 578T breast)	growth (NCI/ADR-RES ovarian)	growth (OVCAR-4 ovarian)
CO[C@H]1/C=C/O[C@@]2(C)Oc3c(C)c(O)c4c(c3C2=O)C(=O)C(/C=N/N(c2ccccc2)c2ccccc2)=C(NC(=O)/C(C)=C\C=C\[C@H](C)[C@H](O)[C@@H](C)[C@@H](O)[C@@H](C)[C@H](OC(C)=O)[C@@H]1C)C4=O	-13% (active)	-19.1% (active)	7.09% (active)	-43.7% (active)	12.2%	-16.3% (active)	-83% (active)	-0.488% (active)	6.55% (active)	
COc1ccc2c(c1)/C(=C\c1sc(=S)[nH]c1O)C(C(=O)O)=N2	110%	101%	99%	101%		107%	98.8%	94%	102%	
Cc1cc(Cc2cc(C)cc(C(C)(C)C)c2O)c(O)c(C(C)(C)C)c1	-7.3% (active)	32.2%	33.9%		51.9%	47.5%	38.5%			48.5%
C=C(C=O)C1CCC2(C(=O)O)CCC3(C)C(CCC4C5(C)CCC(O)C(C)(C)C5CCC43C)C12 (configuration not stated)	-2.18% (active)	-12.7% (active)	16.8%		51%	6.56% (active)				34.2%
CC(=O)OCCc1ccccc1	85.3%	93.5%	98.7%		102%	101%	137%	104%	86.3%	106%
CN1C[C@@H](c2ccc(Cl)cc2)[C@]2(NC(=S)N(c3ccccc3)C2=O)[C@@]12C(=O)NC1C=CC(Br)=C[C@H]12 (some centres not stated)	48.2%	29.3%	70.1%	101%	77.2%	56%	77.2%	68.4%	64.3%	
O=c1cc(-c2ccc(OCc3ccccc3)cc2)oc2c(I)c(OCc3ccccc3)cc(OCc3ccccc3)c12	94.3%	108%	99.6%	103%		100%	104%		101%	100%
CCN(CC)CCOC(=O)N1c2ccccc2Sc2ccccc21	98.6%	85.6%	101%	101%	98%	94.1%	107%	91.7%	96.1%	
CCN(CC)CCCC(C)NCc1ccccc1 (configuration not stated)	111%	107%	93.7%	97.6%	118%	95.6%	104%	115%	106%	
CCCCCCCC/C=C/CCCCCCCC1=NCC[N+]1(CCO)CCO	17.4%	38.6%	80.6%	77.5%	88%	-8.63% (active)	59.9%	88.6%	94.9%	
O=C(CCCCCCCn1cc(-c2cccnc2)nn1)Nc1ccccc1-c1ccccc1	49.2%	30.5%	20%		61.7%	28.3%	48.8%	66.4%	24.1%	41.7%
N#Cc1c(NC(=O)c2ccccc2I)sc2c1CCCC2	38.6%	46.4%	51.4%	70.8%		50.6%	15.7%		13.2%	79.9%
COc1cc(C(=O)/C=C/c2c(-c3ccc(F)cc3)nc3ncccn23)cc(OC)c1OC	9.6% (active)	11.3%	48.3%		63.9%	47.8%	19.1%			46.5%
COc1cc(/C=C/C(=O)c2cccc(-n3cc(-c4ccc(Cl)cc4)[nH]c3=O)c2)cc(OC)c1OC	-15.8% (active)	-27.1% (active)	29.3%		84.8%	13.1%	15.8%			76.9%
CC(=[N-])N1CCC[C@@H](Nc2c3ccccc3nc3ccccc23)C1.[Cl][Pt].[NH-]CCC[NH-]	17.1%	30.1%	39.1%	39%				51.7%	85%	
Cn1cc(-c2ccc3ncc(-c4ccc(CC(=O)Nc5cc(C(C)(C)C)nn5C)cc4)cc3c2)cn1	11.6% [30 µM]		3.22% [30 µM] (active)	46.2% [30 µM]	12.6% [30 µM]	7.76% [30 µM] (active)	7.38% [30 µM] (active)	27.8% [30 µM]	-8.5% [30 µM] (active)	-21.8% [30 µM] (active)
CNC=O	92.4%	103%		87.7%	105%	95%	109%	2.14% (active)	59.5%	115%
O=C(O)CC1Sc2ccccc2NC1=O (configuration not stated)	61.1%	96%		83.9%	106%	93.6%	110%	133%	88.2%	
CC(=O)NCC(=O)Nc1ccc(-c2nnc3ccccn23)nc1.CC(=O)NCC(=O)Nc1ccc(-c2nnc3ccccn23)nc1.[Pt+2]	104%	108%	94.3%		112%	106%	107%	104%	106%	119%
COc1ccc(-c2nc3sc4c(c3c(=O)[nH]2)CCCC4)c2ccccc12	7.04% (active)	11.5%	12.8%		33.7%	37.5%	-64.5% (active)	-0.402% (active)	5.34% (active)	-7.19% (active)
Cc1c2c(cn1Cc1ccccc1)CCc1cn(C)nc1-2	53.2%	40.9%	86.5%		108%		107%			55.4%
CC[C@]1(O)C[C@H]2CN(CCc3c([nH]c4ccccc34)[C@@](C(=O)OC)(c3cc4c(cc3OC)N(C=O)[C@H]3[C@@](O)(C(=O)OC)[C@H](OC(C)=O)[C@]5(CC)C=CCN6CC[C@]43[C@@H]65)C2)C1	9.82% (active)	-5.85% (active)		-47.6% (active)	-7.88% (active)	4.04% (active)			-62.6% (active)	49.2%
CC(=O)Nc1nccs1	111%		103%	84.3%	98.8%	94.7%	99.6%	91.7%	94.3%	117%
O=C1Nc2ccccc2SC1C1SC(=S)N(Cc2ccccc2)C1=O (configuration not stated)	-12.1% (active)	-21.7% (active)		104%	118%	96.5%	-5.62% (active)	27%	104%	59.8%
Cc1c(C(N)=O)sc2nc(C)n(/N=c3\scc(-c4ccccc4)n3Cc3ccccc3)c(=O)c12	12.8%	-10.3% (active)	14.7%		58.6%	10.9%	4.32% (active)	-14.6% (active)	18.9%	33.5%
COc1ccc(OC)c(C(=O)Nc2cccc(-c3cc(=O)c4ccccc4o3)c2)c1	80%		63.3%	95.4%	52.6%	104%	110%	68.3%	80.2%	73.3%
O=C(O)c1ccccc1C(=O)Nc1ccc(Cl)cc1	80.4%		87.7%	103%	109%	102%	110%	132%	104%	110%
C/C(=N\NC(N)=S)c1nc2ccc(Cl)cc2[nH]1	30.5%	57.6%	39.1%		47.1%	58.9%	50.1%		31.1%	32.3%
COc1ccc(OC)c(Nc2nc3nonc3nc2Nc2cccc(Br)c2)c1	19.6%	2.67% (active)	10.5%		3.28% (active)		10.1%	7.84% (active)	9.06% (active)	12.1%
COc1cc(/C=C/c2nc(Nc3ccc(S(=O)(=O)Nc4cc(C)on4)cc3)c3ccccc3n2)ccc1O	19.4%	72.9%	73.5%		86%	59.5%	65.2%	78.5%	51%	91%
